Assay results as given in PubChem BioAssay.
A number with no mark means an inactive call. No rule for the calls is given here.

The compounds below were run against Pantothenate synthetase (Mycobacterium tuberculosis (strain ATCC 25618 / H37Rv)) (UniProt P9WIL5) (assay: Recombinant Mtb pantothenate synthetase (PanC) inhibitors, coupled enzyme, confirmatory (AID 375;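 also: 0% = full reaction with vehicle and 100% = no enzyme background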)). Settings: coupled enzyme assay; at 10 µM, stronger effect = higher value.
Chain of Pantothenate synthetase (Mycobacterium tuberculosis (strain ATCC 25618 / H37Rv)) (P9WIL5 whole entry, looked up): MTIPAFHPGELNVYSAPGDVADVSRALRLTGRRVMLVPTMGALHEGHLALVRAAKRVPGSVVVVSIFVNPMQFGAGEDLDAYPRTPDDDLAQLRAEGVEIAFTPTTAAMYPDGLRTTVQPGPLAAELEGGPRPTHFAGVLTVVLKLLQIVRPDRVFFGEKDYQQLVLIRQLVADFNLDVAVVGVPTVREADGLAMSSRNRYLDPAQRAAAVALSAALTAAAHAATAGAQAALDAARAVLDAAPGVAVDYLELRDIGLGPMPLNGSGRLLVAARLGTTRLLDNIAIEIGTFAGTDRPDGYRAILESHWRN
`Cn1cnnc1Sc1nc2c(c(=O)n(C)c(=O)n2C)n1Cc1ccccc1Cl` was tested, and the inhibition was 0%.
`Cc1ccc(NC(=O)c2ccco2)c(NC(=O)CN2C(=O)c3ccccc3C2=O)c1` was tested, and the inhibition was 7%.
`CCc1nnc(NC(=O)CSc2nnc3ncccn23)s1` was tested, and the inhibition was 11%.
`c1ccc(Cn2nnnc2C(c2cccs2)N2CCSCC2)cc1` (stereo unspecified) was tested, and the inhibition was 0%.
Compound `COc1ccc(-c2ccc(-c3nnn(CC(C)=O)n3)cc2)cc1` has an inhibition of 2%.
`COC(=O)Nc1ccccc1C(=O)N1CCCCC1` was tested, and the inhibition was 0%.
`COC(=O)c1[nH]c(C)c(/C(O)=C2\C(=O)C(=O)N(CCN(C)C)C2c2ccccc2OC)c1C` (stereo unspecified) gave an inhibition of 1%.
Compound `Cc1ccccc1N(C)S(=O)(=O)c1ccc2[nH]cc(C(=O)NCC3CCCO3)c(=O)c2c1` (stereo unspecified) has an inhibition of 10%.
Work on `Cc1cc(C)c(NC2=NCC(=O)N2C2CCCCC2)c(C)c1` yielded an inhibition of 0%.
Work on `Cn1ncc2c(Nc3ccccc3Br)ncnc21` yielded an inhibition of 0%.
`CCC(C)n1ncn(-c2ccc(N3CCN(c4ccc(OCC5COC(Cn6cncn6)(c6ccc(Cl)cc6Cl)O5)cc4)CC3)cc2)c1=O` (stereo unspecified) showed an inhibition of 8%.
With `COc1ccc(-c2nnc(SC(C)C(=O)Nc3nccs3)n2-c2ccccc2)cc1OC` (stereo unspecified) the inhibition was 0%.
`CCOc1ccc(C2C(C#N)=C(N)Oc3cc(C)n(Cc4ccco4)c(=O)c32)cc1OC` (stereo unspecified) showed an inhibition of 2%.
`OCCNC1=NCCN1` gave an inhibition of 1%.
With `CCOC(=O)CSC1=Nc2ccccc2C2=NC(CC(=O)NCc3cccs3)C(=O)N12` (stereo unspecified) the inhibition was 4%.
`Cc1ccc(Cn2nnnc2CN2CCC(O)(c3ccccc3F)CC2)cc1` was tested, and the inhibition was 0%.
